Reference: PubChem BioAssay (NCI)
The panel holds about 83,000 compounds, 20% with a hit somewhere; the sample as a whole holds those more often.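 96-well plates, one dose, 48 hours. Percent growth reported; active if below 10.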 Values without a mark were called inactive. Calls of active or inactive are those of the source.

system: HL-60(TB) leukemia; assay: NCI-60 one-dose screen, 48 h (100 = growth as untreated, 0 = no growth, -100 = all killed); conditions: 10 µM unless noted

SMILES	growth
CC(C)(C)CC(C)(C)Nc1c(-c2ccc3c(c2)OCO3)nc2cnccn12	77.8%
COc1ccc2c(c1)cn1c3ccc(O)cc3nc(N)c21	-15.8% (active)
O=C1OCC2=C1C(c1ccc3c(c1)OCO3)CC(=O)N2c1cccc(Cl)c1 (stereo not given)	95.6%
COC1=CC(c2ccc[nH]2)=N/C1=C\c1[nH]c(C)c(C(=O)CCC(=O)Oc2ccc3c(c2)CCC2C3CC[C@]3(C)C(=O)CC[C@@H]23)c1C (stereo not given in full)	79.8%
O=C1Nc2ccc(F)cc2C12Nc1cc(Cl)ccc1S2 (stereo not given)	65.5%
Clc1ccc(CNc2ccc3nc(CCC4CCCCC4)[nH]c3c2)cc1	24.8%
CC(CN1CCN(C)CC1)CN1c2ccccc2Sc2ccc(C(F)(F)F)cc21 (stereo not given)	40.4%
CCCCNCC(=O)Nc1ccc(C(=O)OCC)cc1	86.9%
C/C(Cc1ccc(Cl)cc1)=C(/c1ccc(Cl)cc1)c1ccc(OCCN2CCCC2)cc1	54.7%
Cc1ccc(-c2onc3c(=O)[nH]nc(-c4ccccc4)c23)cc1	-8.12% (active)
O=[N+]([O-])c1ccc(S(=O)(=O)OCCCCOS(=O)(=O)c2ccc([N+](=O)[O-])cc2)cc1	101%
CN1CCN(C(=O)[C@@]2(C)CC[C@]3(C)CC[C@]4(C)C(=CC[C@@H]5[C@@]6(C)CCC(=O)NC(C)(C)[C@@H]6CC[C@]54C)[C@@H]3C2)CC1	-35.8% (active)
COc1cc(NC(=O)c2cccc(-c3cc(=O)c4c(OC)c(OC)c(OC)cc4o3)c2)cc(OC)c1OC	36%
CCn1c(CN2CCN(Cc3ccccc3)CC2)nc2cc(NC(=O)c3cccs3)ccc21	-51.2% (active)
CCOC(=O)CC1CSC(N/N=C(/C)c2cccc(C(F)(F)F)c2)=N1 (stereo not given)	101%
CN(C)c1ccc(/C=C(\C#N)c2cc3ccccc3[nH]2)cc1	22.2%
CN1c2ccccc2C(C)(C)C12C=Cc1cc(O)ccc1O2 (stereo not given)	-30.1% (active)
Cc1c(-c2cnc3ccc(Cl)cc3c2C(=O)O)nnn1-c1ccc(Cl)cc1	96.2%
O=c1c2c(c(=O)n1O)c1c3ccc[nH]c3nc1c1nc3[nH]cccc3c12	81%
CC1(c2ccccc2)OC1C(=O)O (stereo not given)	103%

SMILES	growth
CN(C)c1ccc(-c2ccc3[nH]c(=O)nc(-c4ccccc4)c3c2)cn1	3.35% (active)
CC1=CSC2=NCCN12	97.1%
C=C1C(=O)O[C@H]2[C@H]1CC/C(Cn1cc(CNC(=O)Cc3cn(C(=O)c4ccc(Cl)cc4)c4ccc(OC)cc34)nn1)=C\CC[C@@]1(C)O[C@@H]21	-53.4% (active)
Cc1cc(C)c(C#N)c(Sc2nc(C)c([N+](=O)[O-])c(C)c2C#N)n1	66.2%
COc1ccc(C2CC(c3ccc(OC)cc3O)=NN2c2ccc(S(N)(=O)=O)cc2)cc1 (stereo not given)	-23.2% (active)
N#CC1=C(N)Oc2c(sc3c(Br)cccc23)C1c1ccc(Br)cc1 (stereo not given)	6.12% (active)
CN(C)c1cnccn1	90.3%
COc1ccc(Cn2cc3c(c2-c2cc(OC)c(OC)c(OC)c2)CCc2c(CO)noc2-3)cc1	-36.2% (active)
COc1ccc(-c2nnc(SCC(=O)N3CCN(c4cc5c(cc4F)c(=O)c(C(=O)O)cn5C4CC4)CC3)o2)cc1OC	66.8%
COc1cc(CCn2nnc3c(NCCCCO)ncnc32)cc(OC)c1	133%
CC[n+]1ccc2c(c1)C(=O)c1nccc3c1c-2nc1ccccc13	-31.8% (active)
O=C1C2=C(Nc3cc(Cl)ccc3N2)OC1c1c[nH]c2ccc(COc3ccccc3)cc12 (stereo not given)	81.6%
C=C1C(=O)O[C@H]2[C@H]1CC/C(COC(=O)CCCCCC(=O)OC/C1=C/CC[C@@]3(C)O[C@H]3[C@H]3OC(=O)C(=C)[C@@H]3CC1)=C\CC[C@@]1(C)O[C@@H]21	-30% (active)
O=C1c2cccnc2-c2ncccc21	95.4% [100 µM]
COc1cccc(/C=C2\Oc3cc(OCCN4CCCC4)ccc3C2=O)c1	99.6%
COCCn1cc(-c2csc(-c3cn(C)c4ccc(Br)cc34)n2)c2cccnc21	51.3%
O=C1CCC(=O)CC1	97.7%
CCOC(=O)C1=C(C(=O)c2ccccc2)C(c2cccc([N+](=O)[O-])c2)C(C(=O)c2ccccc2)=C(C(=O)OCC)N1	66.8%
Cc1ccccc1SSc1ccccc1C	99.6%
Clc1nc(Cl)c2c3c(sc2n1)CCCC3	-14.2% (active)
